{"source": "PubChem BioAssay AID1209", "about": "(Sanford-Burnham Center for Chemical Genomics, 2008)", "note": "Out of some 190,000 compounds screened, about 810 (0.43%) were called active. This excerpt belongs to a sample that is enriched for actives. Unmarked numbers belong to inactive results. Rule as the data show it: active = inhibition above about 50%; inactive = the rest.", "data": [{"molecular_target": "Mannose-6-phosphate isomerase (Homo sapiens) (UniProt P34949)", "sequence (P34949 whole entry, looked up)": "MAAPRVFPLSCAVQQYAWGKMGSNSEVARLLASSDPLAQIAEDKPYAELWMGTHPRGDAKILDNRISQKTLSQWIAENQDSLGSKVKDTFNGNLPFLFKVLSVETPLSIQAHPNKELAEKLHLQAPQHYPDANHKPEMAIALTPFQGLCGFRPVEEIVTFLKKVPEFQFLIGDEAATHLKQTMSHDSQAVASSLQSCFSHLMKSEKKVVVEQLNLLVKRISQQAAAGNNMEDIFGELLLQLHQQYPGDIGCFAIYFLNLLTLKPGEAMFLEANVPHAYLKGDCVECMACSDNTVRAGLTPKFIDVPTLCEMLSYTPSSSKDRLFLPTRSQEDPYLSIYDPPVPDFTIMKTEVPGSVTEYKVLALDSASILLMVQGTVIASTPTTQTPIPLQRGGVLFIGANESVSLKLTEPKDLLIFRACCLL", "assay": "inhibitors of human PMI, primary screen, biochemical, fluorescence intensity, coupled assay (AID 1209);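 also: plate controls were DMSO vehicle for no effect and wells lacking substrate for full effect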", "details": "purified PMI enzyme, at 20 µM, hits give high values", "values": [{"smiles": "CCOC(=O)Cn1nc(C)c([N+](=O)[O-])c1C", "inhibition": "-27.5%"}, {"smiles": "COC(=O)c1cccc(NS(=O)(=O)c2ccc(NC(C)=O)cc2)c1C", "inhibition": "-4.2%"}, {"smiles": "Cc1nc2c(C(=O)NCCc3ccccc3)c[nH]n2c(=O)c1Cl", "inhibition": "60.3% (active)"}, {"smiles": "CCCN1CCCc2ccccc21", "inhibition": "-40.1%"}, {"smiles": "CCN(C(=S)Nc1ccc(Oc2ccccc2)cc1)c1ccccc1", "inhibition": "3.3%"}, {"smiles": "CCN(CC)c1ccc(/C=N/N=C(c2ccccc2)c2ccccc2)c(O)c1", "inhibition": "0.4%"}, {"smiles": "Fc1ccc(-c2nn3c(C4COc5ccccc5O4)nnc3s2)cc1", "note": "(stereo not given)", "inhibition": "7.6%"}, {"smiles": "O=S(=O)(NCCN1CCOCC1)c1cccs1", "inhibition": "68.9% (active)"}, {"smiles": "CSc1ccccc1NC(=O)c1cc(-c2cccnc2)nc2ccc(Br)cc12", "inhibition": "-3%"}, {"smiles": "CC1(C)CC(=O)c2sc(NC(=O)c3ccc4ncsc4c3)nc2C1", "inhibition": "-7.8%"}, {"smiles": "CCOC(=O)NC(=O)CSc1ccccn1", "inhibition": "2.1%"}, {"smiles": "CC(=O)Nc1ccc(NC(=O)COc2c(C)cc(Br)cc2C)cc1", "inhibition": "13.2%"}, {"smiles": "CC1(C)CC(=O)C(C2=NC(C)(C)Cc3ccccc32)=C(O)C1", "inhibition": "-4%"}, {"smiles": "CCOc1ccc(/C=N/n2cnnc2)cc1", "inhibition": "84.4% (active)"}, {"smiles": "O=C(CSc1n[nH]c(-c2ccncc2)n1)NC1CCS(=O)(=O)C1", "note": "(stereo not given)", "inhibition": "77.1% (active)"}, {"smiles": "CNC[C@H](O)c1cccc(O)c1", "inhibition": "-1.6%"}, {"smiles": "COc1ccccc1NS(=O)(=O)c1ccc2oc(SCc3ccc(C#N)cc3)nc2c1", "inhibition": "23.3%"}, {"smiles": "O=c1c2ccccc2oc2nc(-c3ccco3)n(-c3ccccc3)c(=O)c12", "inhibition": "1.3%"}, {"smiles": "Cn1c(SCC(=O)N2CCN(c3ccccc3)CC2)nnc1-c1ccco1", "inhibition": "4.2%"}, {"smiles": "CCOc1cc(CNc2ncn[nH]2)ccc1OCC(=O)NC(C)(C)C", "inhibition": "7%"}, {"smiles": "CS(=O)(=O)N1CCN=C1SCc1ccc([N+](=O)[O-])cc1", "inhibition": "-2.2%"}, {"smiles": "COc1ccc(NC(=O)Nc2ccccc2SC)c(OC)c1", "inhibition": "16.5%"}, {"smiles": "CCS(=O)(=O)N1CCC(C(=O)NCc2cccnc2)CC1", "inhibition": "4.6%"}, {"smiles": "O=C(O)c1cc(-c2ccccc2)n[nH]1", "inhibition": "-12%"}, {"smiles": "COc1ccc2c(c1)c(=O)c(C(=O)c1ccc(C)cc1)cn2CC(=O)Nc1ccc(F)cc1", "inhibition": "3.6%"}, {"smiles": "CCOC(=O)c1nn(-c2ccc(F)cc2)c(=O)c2c(N)scc12", "inhibition": "40.7%"}, {"smiles": "Cc1ccc(S(=O)(=O)NCCOc2nc(N(C)C)nc(N3CCOCC3)n2)cc1", "inhibition": "16.3%"}, {"smiles": "COc1cc2c(cc1OC)CC(=O)N(C)CC2", "inhibition": "3.4%"}, {"smiles": "Cc1ccc(N2CCN(CC(O)COc3ccc([N+](=O)[O-])cc3)CC2)cc1", "note": "(stereo not given)", "inhibition": "-2%"}, {"smiles": "O=c1[nH]c(=S)[nH]c2[nH]c(=S)[nH]c12", "inhibition": "67.9% (active)"}, {"smiles": "O=C(Nc1nc(-c2ccc(Oc3ccccc3)cc2)cs1)C1=COCCO1", "inhibition": "19.1%"}, {"smiles": "Cc1ccc(OCc2n[nH]c(=S)n2N)cc1C", "inhibition": "1.5%"}, {"smiles": "CC(C)CCOc1ccc(C(=O)C[N+]2(C)CCOCC2)cc1", "inhibition": "81.8% (active)"}, {"smiles": "COC(=O)C1=C(C(=O)OC)SC(=C2C(=S)C(C)(C)N(C(=O)C(C)C)c3ccccc32)S1", "inhibition": "68% (active)"}, {"smiles": "COc1ccccc1/C=N/Nc1nncc2ccccc12", "inhibition": "2.9%"}, {"smiles": "Cc1cccc(C2(c3cccc(C)c3)CC2C(=O)NCC2CCCO2)c1", "note": "(stereo not given)", "inhibition": "-4.2%"}, {"smiles": "CN(Cc1ccncn1)C(=O)CC1C(=O)NCCN1Cc1cccc(Oc2ccccc2)c1", "note": "(stereo not given)", "inhibition": "4.2%"}, {"smiles": "CCC(CC)=C(C#N)C(=O)NC1CCCCC1", "inhibition": "-12.5%"}, {"smiles": "Cc1nc2c(C(=O)NCCc3ccccc3Cl)c[nH]n2c(=O)c1Cl", "inhibition": "2.9%"}, {"smiles": "Cc1ccc(-c2nc3ccccc3c(=O)n2NC(=S)N(C)C)cc1", "inhibition": "16.6%"}, {"smiles": "O=C(Nc1ccc(S(=O)(=O)Nc2nccs2)cc1)c1cc(-c2ccccn2)nc2ccccc12", "inhibition": "-1.4%"}, {"smiles": "COc1ccc(C(=O)Nc2ccc(Cl)c(S(=O)(=O)Nc3ccccc3OC)c2)cc1", "inhibition": "16.8%"}, {"smiles": "COc1cc(CNC(C)(C)CO)cc(Br)c1OCc1ccc(Cl)cc1", "inhibition": "5.6%"}, {"smiles": "CCOC(=O)C(=O)Nc1sc(C(=O)N2CCOCC2)c(C)c1C#N", "inhibition": "2.7%"}, {"smiles": "CN1C=C/C(=C\\c2cc[n+](C)c3ccccc23)c2ccccc21", "inhibition": "59.2% (active)"}, {"smiles": "O=C1NCCCC2c3cc(O)c4ccccc4c3OC12N1CCCCC1", "note": "(stereo not given)", "inhibition": "21%"}, {"smiles": "CCOc1ccc(NC(=S)Nc2cccc3cnccc23)cc1", "inhibition": "64.9% (active)"}, {"smiles": "C=CCOc1c(Cl)cc(CNc2ccc(C)c(Cl)c2)cc1OC", "inhibition": "13.1%"}, {"smiles": "Cc1onc(-c2ccccc2)c1C(=O)Nc1nnc(COc2ccc(Cl)cc2)s1", "inhibition": "76.2% (active)"}, {"smiles": "CN1C(=O)/C(=C2\\SC(=S)N(C(CCC(=O)O)C(=O)O)C2=O)c2ccccc21", "note": "(stereo not given)", "inhibition": "22.8%"}, {"smiles": "Cc1ccc(NC(=S)Nn2cnnc2)cc1", "inhibition": "61.8% (active)"}, {"smiles": "CCOC(=O)CSc1nc(C(C)(C)C)cc(C(F)(F)F)c1C#N", "inhibition": "5.9%"}, {"smiles": "CCn1c2ccccc2c2nc3cc(C(=O)O)ccc3nc21", "inhibition": "6.3%"}, {"smiles": "Oc1cccc(NC(=S)Nc2cccnc2)c1", "inhibition": "14.8%"}, {"smiles": "COc1cc(/C=N/NC(=O)C(Cc2c[nH]c3ccccc23)NC(=O)OCC(C)C)cc([N+](=O)[O-])c1OCc1ccccc1", "note": "(stereo not given)", "inhibition": "13.6%"}, {"smiles": "COC(=O)c1c(-c2ccco2)csc1NC(=O)C1CC=CCC1C(=O)O", "note": "(stereo not given)", "inhibition": "51.4% (active)"}, {"smiles": "CCOC(=O)c1ccc(-n2c(N)c(C(=O)NCC3CCCO3)sc2=S)cc1", "note": "(stereo not given)", "inhibition": "31.5%"}, {"smiles": "C=CCn1c(SCC(=O)NC2CCS(=O)(=O)C2)nc2sc(CC)cc2c1=O", "note": "(stereo not given)", "inhibition": "-1.4%"}, {"smiles": "CC(C)(C)NC(=O)COC(=O)/C=C/c1ccccc1[N+](=O)[O-]", "inhibition": "1.1%"}, {"smiles": "FC(F)(F)c1cccc(NC(=S)N2CCN(c3ccccn3)CC2)c1", "inhibition": "-17%"}, {"smiles": "S=C(c1ccc(-c2ccc(Cl)cc2)o1)N1CCCCC1", "inhibition": "9.1%"}, {"smiles": "CC(Sc1nnc(COc2ccc([N+](=O)[O-])cc2)n1C)C(=O)O", "note": "(stereo not given)", "inhibition": "0.2%"}, {"smiles": "O=C(c1cc2nc(-c3ccco3)cc(C(F)(F)F)n2n1)N1CCCCCC1", "inhibition": "-12.3%"}, {"smiles": "O=C(c1ccc(CS(=O)(=O)c2ccc(Br)cc2)o1)N1CCN(C2CCCCC2)CC1", "inhibition": "-9%"}, {"smiles": "O=C(Nc1cccc(O)c1)c1noc2c1CCCCC2", "inhibition": "-1.4%"}, {"smiles": "CC1=C(C(=O)Nc2ccccn2)C(c2ccccc2Cl)NC(=S)N1", "note": "(stereo not given)", "inhibition": "-6.6%"}, {"smiles": "CCCCS(=O)(=O)Nc1ccc2cn[nH]c2c1", "inhibition": "10%"}, {"smiles": "CCC(CC(C)(C)O)C(=O)NNC(=S)Nc1ccccc1", "note": "(stereo not given)", "inhibition": "3.1%"}, {"smiles": "CCOC(=O)c1c(-c2ccc(C)cc2)cn2ccccc12", "inhibition": "-10.2%"}, {"smiles": "CCOc1ccc(/C=C/C(O)=C2/C(=O)NC3(C)CC2c2ccccc2O3)cc1OC", "note": "(stereo not given)", "inhibition": "-21.3%"}, {"smiles": "O=C(c1cnc2sccn2c1=O)N(Cc1ccccc1)c1ccccn1", "inhibition": "14.3%"}, {"smiles": "Cc1nnc(SCC(=O)Nc2ccc3c(c2)OCCO3)n1N", "inhibition": "11.3%"}, {"smiles": "COC(=O)C1=C(C(=O)OC)SC2(S1)C(C(=O)OC)=C(C(=O)OC)SC1=C2c2cc(C)ccc2NC1(C)C", "inhibition": "57% (active)"}, {"smiles": "O=c1sc2ccccc2c(=O)n1Cc1ccccc1F", "inhibition": "89.5% (active)"}, {"smiles": "O=C(Nc1ccc(Cl)cc1)NC1CCCc2ccccc21", "note": "(stereo not given)", "inhibition": "2.6%"}, {"smiles": "COC(=O)/C=c1/sc2nc3ccccc3n2c1=O", "inhibition": "75.6% (active)"}, {"smiles": "O=c1c(-c2ccccc2)c(O)nc2ccccn12", "inhibition": "4.9%"}, {"smiles": "CC(C)(CNS(C)(=O)=O)SCc1ccc(Cl)cc1", "inhibition": "-12.2%"}, {"smiles": "CCn1c(SCC(=O)N2CCCC2)nc2c(c1=O)SC(C)C2", "note": "(stereo not given)", "inhibition": "0.5%"}, {"smiles": "Cc1nn(C(C)CC(=O)O)c(C)c1Br", "note": "(stereo not given)", "inhibition": "-0.1%"}, {"smiles": "CN(C)c1ccc(/C=N/NC(=S)NCc2ccco2)cc1", "inhibition": "-8%"}, {"smiles": "Cc1cc(=O)c2cc(Br)ccc2[nH]1", "inhibition": "0.3%"}, {"smiles": "O=c1[nH]c(=S)[nH]c2sccc12", "inhibition": "-13.4%"}, {"smiles": "COCCCn1c(-c2ccco2)nc2ccccc2c1=O", "inhibition": "-0.1%"}, {"smiles": "S=c1[nH]ncn1/N=C/c1ccccn1", "inhibition": "5.3%"}, {"smiles": "O=C(COC(=O)c1cnccn1)NCc1ccc2c(c1)OCO2", "inhibition": "-15.9%"}, {"smiles": "O=c1[nH]c2ccccc2n2c(-c3ccccc3)nnc12", "inhibition": "84.7% (active)"}, {"smiles": "CCc1ccc(C(=O)COC(=O)C(Cc2ccccc2)NC(=O)c2ccc(Cl)cc2)cc1", "note": "(stereo not given)", "inhibition": "11.2%"}, {"smiles": "Cc1c(Br)c(=O)oc2c(Br)c(O)c(O)cc12", "inhibition": "12.8%"}, {"smiles": "COc1ccccc1-n1c(SCc2cc(=O)oc3cc(O)ccc23)nc2ccccc2c1=O", "inhibition": "8.3%"}]}]}
